PLK1 PBD block: blocks phosphopeptide binding to human PLK1 polo-box domain. P53350. Plk1 PBD binding of FITC phosphopeptide, fluorescence polarization. Potency, µM, for inactives: max response, negative = inhibition, usual class: inhibitors. 360,000 tested, 2.8% active; note: potency is the fitted concentration of half-maximal effect; series mostly up to about 57 µM; % is set by controls: 0 for no effect and ±100 for the full control effect; nearly all actives have a fitted effect of over 65% in size
BAZ2B inh: inhibitors of human BAZ2B bromodomain. Q9UIF8. AlphaScreen BAZ2B-H3K14Ac peptide displacement. Potency, µM (top dose mostly 114 µM), without a hit: at the highest dose activity change, negative = inhibition, actives largely listed as inhibitors. 360,000 tested, 4.4% active. AID 504333; note: potency is the fitted concentration of half-maximal effect; % is set by controls: 0 for no effect and ±100 for the full control effect; nearly all actives have a fitted effect of over 60% in size
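In this displacement format the biotinylated H3(5-23) peptide acetylated at Lys14 serves as ligand at 50 nM, with BAZ2B at 50 nM in PBS pH 7.4 containing 0.01% Tween-20. Donor and acceptor beads are 10 ug/mL final.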
PI5P4Ka inh: inhibitors of human PI5P4K alpha; max response, %; PI5P4Kalpha enzyme, ADP-Glo luminescence, 60 min; active compounds read low; P48426; AID 652105; 330,000 tested, 1.2% active; active = max response of -50% or lower; inconclusive = between -30% and -50%; inactive = -30% or higher; note: value at the top dose of about 77 µM; % is set by controls: 0 for no effect and ±100 for the full control effect
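Luminescence from ADP-Glo served as readout of PI5P4Kalpha activity in a qHTS format. Reaction: enzyme, substrate, compound, ATP at 5 microM final, 60 min at RT.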
G9a block: blocks human histone lysine methyltransferase G9a; Q96KQ7; G9a H3K9 monomethylation, AlphaScreen, 2 h; Potency, µM (top dose mostly 102 µM), without a hit: at the top dose activity, negative = inhibition, most hits filed as inhibitors; 350,000 tested, 8.8% active; AID 504332; note: potency is the fitted concentration of half-maximal effect; % is set by controls: 0 for no effect and ±100 for the full control effect; nearly all actives have a fitted effect of over 75% in size
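Using a bead-based AlphaScreen, monomethylated H3K9 product from 2 h room-temperature reactions (G9a 20 nM, peptide 500 nM, SAM 20 uM) was detected with 0.5 ug/mL rabbit anti-H3K9me1 antibody.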
HP1b binding inh: inhibitors of HP1-beta chromodomain binding to methylated histone tails; AID 540317; P83916; AlphaScreen HP1-beta / biotin-H3K9me3 peptide binding; 390,000 tested, 0.56% active; Potency, µM (top dose mostly 114 µM), for the others: at the highest dose activity change, negative = inhibition, actives largely listed as inhibitors; note: potency is the fitted concentration of half-maximal effect; nearly all actives have a fitted effect of over 70% in size
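AlphaScreen: HP1-beta (50 nM) preformed 30 min with biotin-H3(1-18)K9me3 peptide (50 nM) in PBS pH 7.4, 0.01% Tween-20. Compound added for 30 min at RT, then streptavidin donor/nickel chelate acceptor beads (10 ug/mL) for 30 min.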
JMJD2A Tudor inh: inhibitors of human JMJD2A Tudor domain | O75164 | 390,000 tested, 4.4% active | AlphaScreen JMJD2A-Tudor / H3K4me3 peptide binding | Potency, µM (series often up to 114 µM), without a hit: top-dose activity change, negative = inhibition, actives largely listed as inhibitors | AID 504339; note: potency is the fitted concentration of half-maximal effect; % is set by controls: 0 for no effect and ±100 for the full control effect; nearly all actives have a fitted effect of over 50% in size
Starred values were filed as active, the others as inactive; ? = inconclusive; nt = not tested or not shown; [ ] = dose if it differs, or a comment. Hits are enriched below; roughly 12% of the tested compounds scored in any of these assays. Unless noted, calls come from the whole dose curve; as a rule, active = well fitted curve in the direction sought with a large enough effect; inconclusive = small, poorly fitted or top-dose-only effect, or another doubt; inactive = no such curve, though single readings can be large; an effect the other way counts as inactive or inconclusive.

SMILES	PLK1 PBD block	BAZ2B inh	PI5P4Ka inh	G9a block	HP1b binding inh	JMJD2A Tudor inh
COc1ccc(N2CCN(c3csc4ccccc4c3=O)CC2)cc1	nt	40µM*	nt	?	-5%[57 µM]	40µM*
CCCCN(CCCC)S(=O)(=O)c1ccc(C(=O)Nc2nnc(CSC)o2)cc1	-9%	2%	1	9%	47%	-17%
OC(COc1ccccc1)CN1CCN(CC(O)COc2ccccc2)CC1 (configuration not stated)	0%	-15%	3	?	29%	-13%
NC(=S)NN=C(c1ccc(F)cc1)C1CC1	-5%	nt	-1	nt	?	?
O=C(O)c1ccccc1C=NNc1ccccn1	2%	nt	-1	nt	10%	28µM*
COc1cc(OC)c2ccc(=O)oc2c1C(CCN1CCCC1)c1ccc2c(c1)OCO2 (configuration not stated)	-3%	-32%	-2	29%[12.7 µM]	4%	-36%
Nc1ccc(S(=O)(=O)N2CCN(S(=O)(=O)c3ccc4c(c3)OCCO4)CC2)cc1	nt	nt	nt	nt	nt	-5%
CCOC(=O)C1CCN(c2nc(N)c3c(N)nc(SCC(=O)O)cc3c2C#N)CC1	11µM*	40µM*	-88*	8.9µM*	18µM*	-15%[11.4 µM]
COc1ccccc1S(=O)(=O)N(C)C[C@@H]1OCc2cn(nn2)CCCC(=O)N([C@H](C)CO)C[C@H]1C	?	nt	3	nt	nt	nt
CCOc1ccc(OCCNC2CCCC2)cc1	3%	17%	8	?	?	3.2µM*
O=C(Nc1nc(-c2cccs2)cs1)c1ccc(Cl)cc1	-25%	3%	4	32µM*	41%	17%[57.1 µM]
CC1(C)Cc2[nH]c(=O)c(C#N)cc2CS1	-2%	8%	0	32µM*	25%	2%
c1ccc(CN2CCc3[nH]c4ccccc4c3C2)cc1	-4%	nt	-9	nt	-10%	?
OC(C#CCN1CCOCC1)(c1ccccc1)C1CC1 (configuration not stated)	-3%	?	-13	45µM*	22%	-22%
CNC(=O)c1[nH]cnc1C(=O)N[C@@H](C)C(=O)OCc1ccccc1	-1%	50µM*	-4	-9%[12.7 µM]	65%	-33%
O=S1(=O)CCOCCCN1Cc1ccc(Cl)cc1	-5%	-6%	8	4%	20%	-17%
Cc1cc(-c2n[nH]c(=S)n2/N=C/c2ccc(C)s2)n[nH]1	-15%	?	5	1.8µM*	0%	7.9µM*
CCC(C)NC(=O)CN1C(=O)c2cccnc2Oc2ccc(C)cc21 (configuration not stated)	nt	13%	nt	-5%[59 µM]	40%	50µM*
NC(N)=NC(N)=Nc1ccc(O)cc1	-2%	0%	-17	3%	32%	-10%
O=C(Nc1ccc(-c2n[nH]c(=S)o2)cc1)c1ccccc1Cl	-17%	-4%	?	1.8µM*	17%	-15%
CC(C)NC(=O)c1onc(CSc2ccc(F)c(F)c2)c1C(=O)NC(C)C	-17%	nt	0	nt	124%	12%
COC(=O)c1c(-c2cccc(OC)c2)csc1N	?	?	7	40µM*	-17%	-24%
O=C(Cc1cccs1)Nc1nnc(SCC(=O)NC2CCCCC2)s1	-5%	0%	-25	?	5%	-17%[57.1 µM]
COc1cc(C(C#N)N2CCC(c3ccccc3)=N2)ccc1O (configuration not stated)	-9%	-1%	1	10µM*	23%	-5%
COc1cc(NC(=O)c2nc(-c3ccc(Cl)cc3)n3c2CCCCC3)cc(OC)c1OC	nt	-35%	nt	?	5%	-20%
SMILES	PLK1 PBD block	BAZ2B inh	PI5P4Ka inh	G9a block	HP1b binding inh	JMJD2A Tudor inh
Nc1ccc2nn(-c3ccc(F)cc3)nc2c1	-24%	0%	2	28%	38%	29%
Cc1cc(Br)cn2c(Cc3ccccc3)c(-c3ccc(C#N)cc3)nc12	-15%	nt	-5	nt	nt	nt
O=C(NC(=S)Nc1nc(-c2cccc3ccccc23)cs1)c1cc2ccccc2o1	-7%	-2%	-5	12%[59 µM]	16%	-4%
CCn1cc(-c2n[nH]c(=S)n2-c2ccc(C)cc2Br)c(=O)c2ccc(C)nc21	0%	-5%	-5	10µM*	55%	?
COc1ccc(CNc2ncc(-c3cccc([N+](=O)[O-])c3)n2C)c(OC)c1OC	2%	50µM*	4	32µM*	?	25µM*
CC(=O)c1cccc(N=Cc2c(O)c3ccccc3oc2=O)c1	-3%	-31%	4	-18%	36%	-17%
O=S(=O)(c1cccc2nsnc12)N1CCN(C/C=C\c2ccccc2)CC1	-5%	?	nt	50µM*	-19%	?
CCOc1ccccc1CN(Cc1ccco1)S(=O)(=O)c1ccc(-n2cnnn2)c(OC)c1	0%	-2%	nt	8.9µM*	-1%	-33%
Cc1nn(-c2ccccc2)c(OC(=O)c2cccs2)c1S(=O)(=O)c1ccccc1	-9%	-31%	-14	10%[12.7 µM]	45%	-3%
COc1cc(-n2ccnc2SC)c(Cl)cc1Cl	19µM*	13µM*	-4	3%[59 µM]	22µM*	-8%[11.4 µM]
Cc1cc(NC(=O)CSc2nc3ccsc3c(=O)n2Cc2ccccn2)n[nH]1	-7%	79µM*	nt	102%[59 µM]	18%	-36%
CCc1nnc2n1N=C(c1cccc([N+](=O)[O-])c1)CS2	-5%	-22%	-1	14%[59 µM]	41%	-21%
Nc1cc(Cl)ccc1N1CCCCC1	-2%	-14%	1	1%	11%	-9%
CCOC(=O)CSc1nnc(NC(=O)NC(C)C)s1	-1%	-17%	0	-35%	22%	-10%
Cc1occc1-c1nnc(SCC(=O)c2ccc(Cl)cc2)n1C	-17%	?	-16	-40%[12.7 µM]	-20%	71µM*
CCCN(CCC)CCCNC(=O)c1cc2c(=O)oc3ccc(C)cc3c2s1	nt	-14%	nt	-2%[59 µM]	17%	-18%
Cc1ccc(-n2c(CCC(=O)O)ccc2-c2cccs2)cc1C	-20%	?	-16	?	-3%	?
N#Cc1cc2c(nc1SCC(N)=O)CCCCC2	?	5%	1	79µM*	55%	-3%[57.1 µM]
COC(=O)Cn1c(C2CC(=O)N(c3c(C)cccc3C)C2)nc2ccccc21 (configuration not stated)	nt	-3%	nt	14µM*	30%	-13%
Cc1ccc(S(=O)(=O)NCC2CCC(C(=O)NCc3ccco3)CC2)cc1 (configuration not stated)	-5%	5%	-7	8%[12.7 µM]	25%	-20%
CCOC(=O)CSc1n[nH]c(=S)s1	27µM*	?	?	nt	?	?

Assay outcomes (PubChem)
